# In the supplement of paper PMC8975748:
# Counter-ions that a name gives are not always drawn.
# Test system: Saccharomyces cerevisiae BY4741 SeMeCo community
# Assay: z-score of subpopulation abundance vs DMSO median, subpopulation auxotrophic for UM; higher = larger share of this subpopulation than in DMSO controls
# Settings: 10 µM; 24 h; SM minimal medium; subpopulation (auxotrophy): UM
# Protocol: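 Fluorescent four-plasmid SeMeCo (self-establishing metabolically cooperating S. cerevisiae BY4741 community; plasmids pH-mRuby2, pL-mWasabi, pU-eCFP, pM-TagRFP657) was grown 24 h in minimal SM medium with each Selleck FDA-approved drug at 10 µM in 384-well plates. Cells were fixed and imaged by high-content confocal microscopy. For each auxotrophic subpopulation (and the prototroph), a z-score gives the deviation from the DMSO vehicle-control population median.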
row,Compound,z-score of subpopulation abundance
1,Clc1ccc(C(Cn2ccnc2)OCc2csc3c(Cl)cccc23)c(Cl)c1 (stereo not given) [Sertaconazole nitrate],-2.33
2,CC(C(=O)O)c1ccc2c(c1)Cc1cccnc1O2 (stereo not given) [Pranoprofen],-0.93
3,C#C[C@]1(O)CC[C@H]2[C@@H]3CCC4=CC(=O)CC[C@@H]4[C@H]3CC[C@@]21CC [Levonorgestrel],-0.13
4,CCCc1cc(C(N)=S)ccn1 [Protionamide],0.32
5,Cc1cc(CC(C)CC(C)(C)C)n(O)c(=O)c1 (stereo not given) [Piroctone Olamine],6.25
6,CO/N=C(\C(=O)N[C@@H]1C(=O)N2C(C(=O)O)=CCS[C@H]12)c1csc(N)n1 [Ceftizoxime],-0.98
7,C[C@]12CC[C@@H]3c4ccc(O)cc4CC[C@H]3[C@@H]1C[C@@H](O)[C@@H]2O [Estriol],-0.62
8,CN1CCN2c3ncccc3Cc3ccccc3C2C1 (stereo not given) [Mirtazapine],0.24
9,Clc1ccc(COC(Cn2ccnc2)c2ccc(Cl)cc2Cl)cc1 (stereo not given) [Econazole],9.39
10,C[C@H]1c2cccc(O)c2C(O)=C2C(=O)[C@]3(O)C(O)=C(C(N)=O)C(=O)[C@@H](N(C)C)[C@@H]3[C@@H](O)[C@@H]21 [Doxycycline monohydrate],-1.13
11,CCn1cc(C(=O)O)c(=O)c2cc(F)c(N3CCNCC3)nc21 [Enoxacin Sesquihydrate],1.24
12,O=C(c1ccc(F)cc1)C1CCN(CCn2c(=O)[nH]c3ccccc3c2=O)CC1 [Ketanserin],-0.54
13,COc1cc(O)c(C(=O)Nc2nc(C(=O)NCCN(C(C)C)C(C)C)cs2)cc1OC [Acotiamide hydrochloride],0.4
14,Cc1ccc(-c2ncc(Cl)cc2-c2ccc(S(C)(=O)=O)cc2)cn1 [Etoricoxib],0.52
15,CC#C[C@]1(O)CC[C@H]2[C@@H]3CCC4=CC(=O)CCC4=C3[C@@H](c3ccc(N(C)C)cc3)C[C@@]21C [Mifepristone],0.64
16,CN[C@@H]1[C@@H](O)[C@@H](O[C@@H]2[C@@H](O)[C@H](O[C@H]3OC(CN)=CC[C@H]3N)[C@@H](N)C[C@H]2N)OC[C@]1(C)O [Sisomicin sulfate],0.74
17,CO/N=C(\C(=O)N[C@@H]1C(=O)N2C(C(=O)O)=C(Cn3ccc(=N)n3CCO)CS[C@H]12)c1csc(N)n1 [Cefoselis Sulfate],0.03
18,N[C@@H](CCC(=O)O)C(=O)O [(S)-Glutamic acid],-0.63
19,CN(CCN1CCC(OC(=O)Nc2ccccc2-c2ccccc2)CC1)C(=O)c1ccc(CN2CCC(C(N)=O)CC2)cc1 [Revefenacin],0.92
20,Cc1c(S(=O)(=O)O)oc2c1C(=O)C(=O)c1c-2ccc2c1CCCC2(C)C [Tanshinone IIA sulfonate (sodium)],1.77

row,Compound,z-score of subpopulation abundance
1,C[C@@H]1O[C@@H]1P(=O)(O)O [Fosfomycin Disodium],-0.18
2,CN1CCC(=C2c3ccccc3C=Cc3ccccc32)CC1 [Cyproheptadine hydrochloride],-0.25
3,CN(C)CCCN1c2ccccc2CCc2ccc(Cl)cc21 [Clomipramine HCl],0.93
4,CCCCOc1cc(C(=O)OCCN(CC)CC)ccc1N [Oxybuprocaine HCl],-0.55
5,O=C(NCCN1CCOCC1)c1ccc(Cl)cc1,-1.28
6,CCn1cc(C(=O)O)c(=O)c2cc(F)c(N3CCN(C)CC3)cc21 [Pefloxacin Mesylate Dihydrate],0.05
7,NCc1ccccc1CC(=O)N[C@@H]1C(=O)N2C(C(=O)O)=C(CSc3nnnn3CC(=O)O)CS[C@H]12 [Ceforanide],-0.41
8,CN1CCC[C@@H]1Cc1c[nH]c2ccc(CCS(=O)(=O)c3ccccc3)cc12 [Eletriptan HBr],-0.86
9,CCOc1ccc2ccccc2c1C(=O)N[C@@H]1C(=O)N2[C@@H]1SC(C)(C)[C@@H]2C(=O)O [Nafcillin Sodium],-0.68
10,COCCCC/C(=N\OCCN)c1ccc(C(F)(F)F)cc1 [Fluvoxamine maleate],-0.21
11,OCCOCCN1CCN(C2=Nc3ccccc3Sc3ccccc32)CC1 [Quetiapine Fumarate],0.49
12,CCC[S+]([O-])c1ccc2[nH]c(NC(=O)OC)nc2c1 (stereo not given) [Albendazole Oxide],0.18
13,Cc1c[nH]c(=O)[nH]c1=O [Thymine],0.58
14,CNS(=O)(=O)CCc1ccc2[nH]cc(C3CCN(C)CC3)c2c1 [Naratriptan HCl],0.23
15,CC(C)(C)CC(C)(C)c1ccc(OCCOCC[N+](C)(C)Cc2ccccc2)cc1 [Benzethonium Chloride],-0.2
16,CN(C)CC(c1ccc(O)cc1)C1(O)CCCCC1 (stereo not given) [Desvenlafaxine],-0.37
17,Oc1c(I)cc(I)c2cccnc12 [Diiodohydroxyquinoline],0.65
18,COc1ccc2c(c1)c(CC(=O)OCC(=O)O)c(C)n2C(=O)c1ccc(Cl)cc1 [Acemetacin],0.2
19,Nc1c2c(nc3ccccc13)CCCC2 [Tacrine hydrochloride hydrate],0.92
20,Cc1nnc(SCC2=C(C(=O)O)N3C(=O)[C@@H](NC(=O)Cn4cc(Cl)c(=O)c(Cl)c4)[C@H]3SC2)s1 [Cefazedone],-0.27
